HT1080 IDH1KD tx = HT-1080 IDH1 knockdown cell toxicity (counter line). HT-1080 IDH1 knockdown viability, ATP luminescence, 48 h. 360,000 compounds, 2% hits. Potency, µM (titrated, usually from 46.1 µM), for the others: top-dose activity, negative = toxicity, hits mostly cytotoxic;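 further: potency means the concentration at half of the fitted maximal effect; 0% = DMSO wells and -100% = cell-free medium wells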
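In this qHTS, HT-1080 cells depleted of IDH1 are exposed for 48 h at 37 °C to compound titrations. Toxicity is scored from CellTiter-Glo luminescence, with DMSO as full viability and medium alone as none.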
HT1080-NT tox = kills 2HG-producing HT-1080-NT fibrosarcoma cells | AID 686970 | Potency, µM (highest dose often 46.1 µM), inactives show at the highest dose activity, negative = less viability, most hits filed as cytotoxic | HT-1080-NT fibrosarcoma viability, CellTiter-Glo ATP luminescence, 48 h | 360,000 compounds, 1.6% hits;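 further: NT is the 2HG producing partner of a matched IDH1 knockdown line; potency means the concentration at half of the fitted maximal effect; 0% = DMSO-treated cells and -100% = media-only wells without cells; nearly all actives have a fitted effect of over 55% in size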
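Luminescent CellTiter-Glo readout after 48 hours of compound exposure at 37 degrees C defined viability of HT-1080-NT cells. Activity was normalized to DMSO wells and cell-free media wells; concentration-response curves were fitted and assigned curve classes.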
IL1B secr inh = blocks inflammasome-driven IL-1 beta release. THP-1 LPS/ATP IL-1B secretion, AlphaLISA, 16 h; stronger effect = lower value. activity change, % at 57.5 µM. 360,000 compounds, 4.7% hits. AID 743279; in the data active means activity change below about -50%; inconclusive means mostly about -30% to -49%
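Secreted IL-1B measured by AlphaLISA bead assay after 16 h compound exposure of THP-1 cells; compounds (final up to 57.5 uM) added 1 h before LPS (250 ng/mL) and ATP (1.25 mM) stimulation; lower signal means less secretion.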
DT40 TDP1 CPT = DT40-hTDP1 cell growth loss with CPT | chicken DT40 Tdp1-/-;hTDP1 cells + 20 nM CPT, ATP luminescence, 48 h | Potency, µM (doses to about 46.2 µM), without a hit: top-dose activity change, negative = growth inhibition, hits mostly inhibitors | 420,000 compounds, 12% hits | AID 686979; further: potency means the concentration at half of the fitted maximal effect; nearly all actives have a fitted effect of over 55% in size
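Chicken DT40 Tdp1-/- cells complemented with human TDP1, 400 cells/well, exposed to compounds plus 20 nM camptothecin for at least 48 h at 37 C; viability read as ATP content by CellTiter-Glo luminescence.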
TDP1 cell noCPT = qHTS for Inhibitors of human tyrosyl-DNA phosphodiesterase 1 (TDP1): qHTS in cells in absence of CPT; DT40 Tdp1-/- hTDP1 cells, no CPT, ATP luminescence, 48 h; Potency, µM (doses to about 46.2 µM), inactives show top-dose activity change, negative = growth inhibition, actives largely listed as inhibitors; 420,000 compounds, 15% hits; AID 686978, 2013; further: potency means the concentration at half of the fitted maximal effect; nearly all actives have a fitted effect of over 55% in size
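DT40 Tdp1-/-;hTDP1 cells, no CPT (DMSO vehicle only), 400 cells/well; compounds pin-transferred; ≥48 hr, 37 °C; CellTiter-Glo 30 min RT dark, luminescence read.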
An asterisk follows results filed as active; ? = inconclusive; / = not tested or not shown; ! = a repeat was not active; [ ] = another dose, or the depositor's remark. Most compounds without a hit are left out; they make up all but 19% or so of the library. Unless noted, the call rests on the fitted dose curve; in most records, active means well fitted curve in the direction sought with a large enough effect; inconclusive means small, poorly fitted or top-dose-only effect, or another doubt; inactive means no such curve, though single readings can be large; an effect the other way counts as inactive or inconclusive. Unless noted, on the % scale 0 is the no-effect control and ±100 the full control effect.

SMILES	HT1080 IDH1KD tx	HT1080-NT tox	IL1B secr inh	DT40 TDP1 CPT	TDP1 cell noCPT
COc1ccccc1N(C)S(=O)(=O)c1ccc(Cl)c(C(=O)NC2=NCCS2)c1	1.8%	1.8%	-13.3	2.6%	-27.9%
Cc1c(NS(=O)(=O)c2ccc(Cl)c(C(=O)OC(C)C(=O)NCc3ccco3)c2)c(=O)n(-c2ccccc2)n1C (centres undefined)	10.4%	15.6%	-11.6	0.8%	-6.2%
CCOC(=O)Nc1cc(=O)c2ccccc2o1	?	8.91µM*	22.7	8.2µM*	13µM*
O=C(COc1ccccc1Cl)N1CCN(c2ccc([N+](=O)[O-])c(N3CCCCC3)c2)CC1	18.0%	-1.8%	?	?	23.1µM*
Cc1cnnn1-c1ccc([N+](=O)[O-])cc1	0.4%	-1.4%	-19.9	-13.1%	-12.2%
COc1ccc([N+](=O)[O-])cc1/C=N/Nc1nn[nH]n1	-2.7%	2.5%	-0.7	?	?
CCOc1ccc(OCC)c(NC(=O)CN2CCN(c3cccc(C)c3)CC2)c1	-5.4%	-3.8%	21.9	23.1µM*	16.4µM*
CCCCn1cc(S(=O)(=O)c2ccc(C)c(C)c2)c(=O)c2cc(F)c(N3CCN(C)CC3)cc21	/	/	/	-4.0%	?
CCN(CCNC(=O)C1CCC(=O)N1Cc1ccc(C)cc1)c1ccccc1 (centres undefined)	6.3%	-0.4%	-0.6	-19.2%	-16.0%
COc1cc(-c2nc3ccc4ccccc4c3c3c2CCC3)cc(OC)c1OC	?	?	-0.8	?	?
Cc1ccccc1OCC(O)Cn1c(=N)n(CCN2CCOCC2)c2ccccc21 (centres undefined)	-11.2%	-17.5%	-53.5*!	?	?
O=C(N/N=C/C(Br)=C/c1ccccc1)NC1CCCCC1	?	?	-94.1*	9.2µM*	14.6µM*
O=C(Nc1nc2ccccc2[nH]1)c1ccc(Cl)c(S(=O)(=O)N2CCCC2)c1	-26.1%	-19.3%	-58.6*	18.4µM*	16.4µM*
Cc1ccc(N2C(=O)c3[nH]nc(-c4ccc(Cl)cc4)c3C2c2ccc(F)cc2)cc1 (centres undefined)	/	/	/	14.6µM*	20.6µM*
N#Cc1cccc(NC(=O)c2cncn2-c2ccccc2)c1	13.4%	9.3%	-17.7	23.9%	-1.3%
Cc1cc(=O)[nH]c2nc(N)ccc12	/	/	/	1.6%	10.3%
O=C(N/N=C/c1cc(Cl)c(O)c(Cl)c1)c1cc2c(ccc3ccccc32)o1	?	-3.3%	-15.0	?	?
Cn1cc(C(=O)[C@@H]2CCc3nc[nH]c3C2)c2ccccc21	/	/	/	-11.0%	-19.1%
O=C(NCCSc1ccccn1)c1ccc(Cl)cc1Cl	10.7%	11.6%	1.9	?	?
CN1OC[C@@H]2CN(C(=S)NCCc3ccccc3)[C@H](c3ccc(N4CCCCC4)cc3)C[C@@H]21	7.2%	10.2%	0.6	16.4µM*	?
O=C(Nc1ccc2nccnc2c1)N1CCCCCC1	/	/	/	?	-26.8%
C=CCc1ccc(OCCOCCOc2cccc3ccc(C)nc23)c(OC)c1	?	?	-10.1	17.8µM*	11.2µM*
Cc1cc(C)n(-c2ncnc3sc4c(c23)CCCC4)n1	-0.6%	?	6.3	2.7%	-4.7%
COc1ccc(NC(=S)NC(C)C(c2ccccc2)N2CCOCC2)cc1 (centres undefined)	5.7%	-23.5%	-0.2	?	-27.7%
Cc1cccc(N2CCN(C(=O)CCCn3c(=O)[nH]c4ccsc4c3=O)CC2C)c1 (centres undefined)	1.3%	-8.8%	-20.0	-13.9%	25.9µM*
SMILES	HT1080 IDH1KD tx	HT1080-NT tox	IL1B secr inh	DT40 TDP1 CPT	TDP1 cell noCPT
CSc1cccc(NC(=O)CC(c2ccc(F)cc2)N2Cc3ccccc3C2=O)c1 (centres undefined)	/	/	/	23.1µM*	20.6µM*
COc1ccc2c(c1)sc1nc(-c3ccccc3)cn12	4.61µM*	2.59µM*	?	0.517µM*	0.92µM*
Cc1ccccc1-c1csc(C(O)(c2ccccc2)C(F)(F)F)n1 (centres undefined)	?	?	0.0	?	?
CCC/C=C/c1ccc(CN2C(C)C(=O)N(Cc3cn(Cc4ccco4)nn3)CCS2(=O)=O)cc1 (centres undefined)	-14.9%	-16.4%	?	?	?
O=S(=O)(c1cccs1)N1CCN(CCOc2ccc(Cl)cc2)CC1	-14.6%	-8.8%	-59.1*	?	?
Cc1cc(NC(=O)CSc2cn(CCNC(=O)c3ccc(Cl)cc3)c3ccccc23)no1	-7.4%	-6.7%	?	?	?
CCOC(=O)c1ccc(NC(=O)Nc2ccc(OC)c(OC)c2)cc1	-8.9%	-13.7%	39.1	?	?
Cc1nc(C)n(CC(=O)NCC2Cc3cc(-c4cccc(OC(F)(F)F)c4)ccc3O2)n1 (centres undefined)	/	/	/	-91.1%	0.0184µM*
CN(C(=O)COc1ccc(S(=O)(=O)N2CCOCC2)cc1[N+](=O)[O-])C1CCS(=O)(=O)C1 (centres undefined)	14.3%	4.5%	11.7	3.2%	14.8%
CC1CCCC(NC(=O)C2CCN(C(=O)Nc3ccccc3)CC2)C1C (centres undefined)	0.0%	3.2%	0.0	-19.7%	-20.6%
COc1cc(OC)c(N(C)S(=O)(=O)c2cccc(C(=O)NC3=NCCS3)c2)cc1Cl	16.4µM*	?	-16.8	23.1µM*	?
O=C(COC(=O)/C=C/c1ccc(Cl)cc1)Nc1cccc(S(=O)(=O)NC2=NCCCCC2)c1	1.7%	2.2%	-9.1	?	-30.1%
CN1CCN(/N=C/c2c3ccccc3c(Cl)c3ccccc23)CC1	20.6µM*	23.1µM*	-74.0*	?	?
C=CCOC(=O)C1=C[C@H](c2cn(C(C)=O)c3ccccc23)C[C@H](OCc2ccc(CO)cc2)O1	-9.8%	-12.5%	18.4	?	20.6µM*
O=C(COC(=O)c1cc(-c2ccc(Cl)s2)nc2ccccc12)NCc1ccco1	?	?	-5.6	18.4µM*	16.4µM*
C=CCn1c(C)cc(C(=O)CN2NS(=O)(=O)c3ccccc3C2=O)c1C	18.4µM*	16.4µM*	87.9	4.61µM*	3.66µM*
CC(C)C(=O)Nc1ccc2nc(SCC(=O)N3CCOCC3)sc2c1	/	/	/	-25.7%	?
Cc1ccc(C(=O)NCC(=O)OCC(=O)c2c(N)n(C)c(=O)n(C)c2=O)cc1C	-0.9%	5.4%	25.1	0.3%	12.0%
CCCn1c(-c2ccc(OC)cc2)nc2ccccc21	?	-16.8%	-17.5	2.59µM*	3.66µM*
CCOC(=O)Nc1ccccc1C(=O)N1CCOCC1	15.2%	16.6%	-0.5	-6.0%	-4.6%
O=C1c2ccccc2C(=O)N1CCCc1nc2ccccc2c(=O)n1Cc1ccco1	-1.8%[9.24 µM]	2.9%	-1.8	20.6µM*	16.4µM*
